From ChEMBL document CHEMBL1961873, “Compounds: GSK PKIS; Assays: Nanosyn kinase panel” (2012) come the findings set out here.

For experiment [1], the target named is Serine/threonine-protein kinase pim-2 (Homo sapiens) (UniProt Q9P1W9). Particulars: at 1 µM.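 Further: each value is a mean of the inhibition measurements against the kinase.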
The target of experiment [2] is Serine/threonine-protein kinase pim-3 (Homo sapiens) (UniProt Q86V86). To be noted: at 0.1 µM.
Experiment [3] shares this target. To be noted: at 1 µM.
Experiment [4] addresses T1, MAP kinase-activated protein kinase 5 (Homo sapiens) (UniProt Q8IW41).
T1 sequence (whole entry): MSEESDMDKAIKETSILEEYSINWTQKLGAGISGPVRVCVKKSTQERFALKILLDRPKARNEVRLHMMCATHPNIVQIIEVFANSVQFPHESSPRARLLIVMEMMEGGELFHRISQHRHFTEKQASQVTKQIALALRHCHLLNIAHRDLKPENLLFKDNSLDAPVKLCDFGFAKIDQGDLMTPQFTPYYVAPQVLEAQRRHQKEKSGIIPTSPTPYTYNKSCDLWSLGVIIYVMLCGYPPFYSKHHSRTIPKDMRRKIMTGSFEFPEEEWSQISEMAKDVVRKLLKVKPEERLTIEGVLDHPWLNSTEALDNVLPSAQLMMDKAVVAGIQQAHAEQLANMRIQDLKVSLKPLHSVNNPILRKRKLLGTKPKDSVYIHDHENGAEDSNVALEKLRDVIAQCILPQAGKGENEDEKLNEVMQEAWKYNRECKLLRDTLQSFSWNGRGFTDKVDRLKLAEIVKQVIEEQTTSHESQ
To be noted: at 0.1 µM.

The target in experiment [5] is T1, MAP kinase-activated protein kinase 5 (Homo sapiens). To be noted: at 1 µM.
Experiment [6] addresses Serine/threonine-protein kinase SIK1 (Homo sapiens) (UniProt P57059). To be noted: at 0.1 µM.
The target is the same in experiment [7]. Particulars: at 1 µM.
Experiment [8] has as its target Serine/threonine-protein kinase SIK2 (Homo sapiens) (UniProt Q9H0K1). To be noted: at 0.1 µM.
Experiment [9] shares this target. To be noted: at 1 µM.
The target of experiment [10] is T2, Serine/threonine-protein kinase TBK1 (Homo sapiens) (UniProt Q9UHD2).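 Further: values are the mean TBK1 inhibition, taken from the GSK PKIS screening data.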
T2 sequence (whole entry): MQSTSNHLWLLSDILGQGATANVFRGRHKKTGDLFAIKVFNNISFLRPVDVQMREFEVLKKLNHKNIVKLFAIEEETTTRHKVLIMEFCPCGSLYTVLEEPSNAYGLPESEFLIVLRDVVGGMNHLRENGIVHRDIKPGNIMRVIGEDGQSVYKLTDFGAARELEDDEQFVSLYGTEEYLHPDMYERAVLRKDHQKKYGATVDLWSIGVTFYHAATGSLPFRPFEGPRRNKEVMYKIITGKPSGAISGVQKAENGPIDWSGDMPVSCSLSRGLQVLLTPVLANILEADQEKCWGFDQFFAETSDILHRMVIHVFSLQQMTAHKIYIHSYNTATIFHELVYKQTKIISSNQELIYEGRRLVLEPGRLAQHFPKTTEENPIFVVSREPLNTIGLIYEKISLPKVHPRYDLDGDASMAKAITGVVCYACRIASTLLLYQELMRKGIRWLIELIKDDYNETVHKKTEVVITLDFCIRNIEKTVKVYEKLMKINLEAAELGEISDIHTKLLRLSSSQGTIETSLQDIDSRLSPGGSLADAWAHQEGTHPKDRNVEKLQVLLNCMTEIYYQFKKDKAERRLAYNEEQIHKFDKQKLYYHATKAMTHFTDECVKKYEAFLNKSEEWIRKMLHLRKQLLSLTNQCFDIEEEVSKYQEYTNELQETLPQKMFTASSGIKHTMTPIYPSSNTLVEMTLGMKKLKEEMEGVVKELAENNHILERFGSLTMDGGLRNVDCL
Particulars: at 0.1 µM.

Sequence of Serine/threonine-protein kinase SIK1 (Homo sapiens) (P57059 whole entry): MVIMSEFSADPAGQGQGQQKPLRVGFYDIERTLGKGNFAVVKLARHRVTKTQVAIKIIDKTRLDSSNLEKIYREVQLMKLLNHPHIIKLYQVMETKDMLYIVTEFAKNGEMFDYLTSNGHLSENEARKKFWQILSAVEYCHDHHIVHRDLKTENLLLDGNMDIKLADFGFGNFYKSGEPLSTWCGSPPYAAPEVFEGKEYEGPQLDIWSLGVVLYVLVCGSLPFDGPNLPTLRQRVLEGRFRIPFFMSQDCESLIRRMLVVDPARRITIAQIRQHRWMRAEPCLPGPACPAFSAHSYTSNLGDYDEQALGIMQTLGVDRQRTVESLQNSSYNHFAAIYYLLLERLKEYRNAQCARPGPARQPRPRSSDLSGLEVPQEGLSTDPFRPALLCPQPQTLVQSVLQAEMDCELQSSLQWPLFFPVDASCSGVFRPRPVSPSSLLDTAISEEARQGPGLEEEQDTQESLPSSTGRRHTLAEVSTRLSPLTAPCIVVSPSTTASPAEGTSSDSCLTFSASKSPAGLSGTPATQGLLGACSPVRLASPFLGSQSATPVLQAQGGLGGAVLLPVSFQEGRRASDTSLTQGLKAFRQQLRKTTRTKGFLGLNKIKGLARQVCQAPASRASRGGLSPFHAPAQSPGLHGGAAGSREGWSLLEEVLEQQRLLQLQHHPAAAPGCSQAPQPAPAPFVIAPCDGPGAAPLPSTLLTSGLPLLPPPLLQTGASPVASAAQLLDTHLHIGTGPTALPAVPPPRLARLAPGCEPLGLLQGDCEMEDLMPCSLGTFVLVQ
Sequence of Serine/threonine-protein kinase SIK2 (Homo sapiens) (Q9H0K1 whole entry, looked up): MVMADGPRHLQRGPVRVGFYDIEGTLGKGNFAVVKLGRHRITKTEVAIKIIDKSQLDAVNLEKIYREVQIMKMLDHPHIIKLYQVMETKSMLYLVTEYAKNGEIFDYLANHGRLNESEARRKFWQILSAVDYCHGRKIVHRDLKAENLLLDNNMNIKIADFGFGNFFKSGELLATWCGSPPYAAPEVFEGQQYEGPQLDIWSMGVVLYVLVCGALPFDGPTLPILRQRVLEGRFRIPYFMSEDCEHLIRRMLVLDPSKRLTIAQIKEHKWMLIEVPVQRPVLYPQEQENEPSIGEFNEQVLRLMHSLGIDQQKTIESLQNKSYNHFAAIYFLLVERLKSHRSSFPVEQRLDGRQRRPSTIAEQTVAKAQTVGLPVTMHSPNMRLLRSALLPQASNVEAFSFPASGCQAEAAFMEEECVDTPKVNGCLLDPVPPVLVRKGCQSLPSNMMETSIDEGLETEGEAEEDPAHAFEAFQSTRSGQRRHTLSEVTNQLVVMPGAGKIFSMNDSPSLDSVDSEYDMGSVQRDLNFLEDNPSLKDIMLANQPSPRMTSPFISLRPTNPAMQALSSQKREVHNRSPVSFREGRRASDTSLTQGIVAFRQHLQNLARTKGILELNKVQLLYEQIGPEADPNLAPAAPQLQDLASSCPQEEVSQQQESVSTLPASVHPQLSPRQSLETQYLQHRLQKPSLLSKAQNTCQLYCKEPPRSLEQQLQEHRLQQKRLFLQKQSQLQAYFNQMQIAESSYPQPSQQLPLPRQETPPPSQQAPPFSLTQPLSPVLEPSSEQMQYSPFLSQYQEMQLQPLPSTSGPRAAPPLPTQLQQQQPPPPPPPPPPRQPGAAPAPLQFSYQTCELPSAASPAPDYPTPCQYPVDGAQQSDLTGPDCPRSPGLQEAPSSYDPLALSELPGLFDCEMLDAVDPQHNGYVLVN
Sequence of Serine/threonine-protein kinase pim-2 (Homo sapiens) (Q9P1W9 whole entry, looked up): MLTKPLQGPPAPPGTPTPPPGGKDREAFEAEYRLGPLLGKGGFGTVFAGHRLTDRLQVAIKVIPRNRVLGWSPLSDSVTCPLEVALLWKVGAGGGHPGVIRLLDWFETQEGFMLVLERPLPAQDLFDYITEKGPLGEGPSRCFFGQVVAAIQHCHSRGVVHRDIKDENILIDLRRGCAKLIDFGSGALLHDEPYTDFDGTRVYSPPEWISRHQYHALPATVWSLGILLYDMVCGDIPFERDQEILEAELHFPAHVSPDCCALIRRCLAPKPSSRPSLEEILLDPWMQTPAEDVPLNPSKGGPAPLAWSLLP

In the case of `CCn1c(-c2nonc2N)nc2cnc(Oc3cccc(NC(=O)c4ccc(N(C)C)cc4)c3)cc21`, the inhibition is 1.39% in experiment [1]; -0.12% in experiment [2]; 1.67% in [3]; 0.33% in experiment [4]; -1.26% in experiment [5]; 1.57% in [6]. In addition, the inhibition in experiment [7] worked out at 2.47%; in [8] it was 4.79%; in experiment [9] it was 4.74%; in experiment [10] it was 0.53%.

On to `COc1ccc(-c2nn3ncccc3c2-c2ccnc(Nc3ccc4c(c3)OCCO4)n2)cc1`, for which the inhibition in [1] was 1.11%; in experiment [2], 0.26%; in [3], 2.15%; in experiment [4] it was 0.05%; in experiment [5] it was -0.76%; in experiment [6], 1.35%. Further, the inhibition is 12.5% in [7], -0.55% in experiment [8], 6.1% in [9] and -0.73% in experiment [10].

Consider `FC(F)(F)c1cccc(-c2nn3ncccc3c2-c2ccnc(Nc3ccc4c(c3)OCCO4)n2)c1`, for which the inhibition in experiment [1] was 0.66%; in [2] it was -1.58%; in experiment [3] it was -2.3%; in experiment [4] it was 0.49%; in experiment [5], -0.29%; in [6] it was 3.06%. The inhibition in experiment [7] was determined as 6.62%; in experiment [8] it was 3.42%; in experiment [9], 6.02%; in experiment [10] it was 0.3%.

As to `Nc1nc(-c2ccc(F)cc2)c(-c2ccc3ncccc3n2)s1`, the inhibition in experiment [1] came out at 0.96%; in [2], 0.41%; in [3], 2.02%; in [4], 1.52%; in experiment [5], 2.44%; in experiment [6] it was 11.6%. For the same compound, the inhibition in experiment [7] stood at 7.23%; in [8], 8.76%; in experiment [9], 11.6%; in experiment [10], 3.41%.

`CCn1c(-c2nonc2N)nc2c(C#CC(C)(C)O)nc(OC[C@H](N)c3ccccc3)cc21`: the inhibition in experiment [1] turned out to be 3.44%; in experiment [2], 0.83%; in experiment [3], 4.27%; in experiment [4] it was 0.68%; in experiment [5], 1.6%; in experiment [6], 3.53%. Also, the inhibition is 7.29% in [7], 1.31% in experiment [8], -1.51% in experiment [9] and 3.75% in experiment [10].

For `O=C(Nc1n[nH]c2cc(-c3ccc(F)cc3)ccc12)C1CC1`, the inhibition was 1.49% in experiment [1]; 0.08% in [2]; 0.99% in experiment [3]; 1.06% in experiment [4]; 5.12% in [5]; 4.89% in experiment [6]. In addition, the inhibition in [7] was 6.8%; in experiment [8] it was 5.76%; in experiment [9], 7.9%; in experiment [10], 2.6%.

Consider `COc1ccc(-c2cc3c(N)ncnc3o2)cc1`, for which the inhibition in experiment [1] is 2.23%; in experiment [2], 1.44%; in experiment [3], 6.86%; in [4] it was -0.43%; in experiment [5], -0.51%; in [6] it was -3.64%. The inhibition in [7] worked out at 12%; in experiment [8], 5.43%; in experiment [9] it was 7.33%; in [10] it was 0.41%.

Turning to `CCNC(=O)O[C@H]1CN[C@H](C#Cc2cc3ncnc(Nc4ccc(OCc5cccc(F)c5)c(Cl)c4)c3s2)C1`, the inhibition was -0.15% in experiment [1]; -0.41% in experiment [2]; -2.78% in experiment [3]; 0.89% in experiment [4]; 0.04% in experiment [5]; 9.17% in experiment [6]. Also, the inhibition in experiment [7] stood at 7.09%; in experiment [8], 4.37%; in [9], 4.15%; in [10], 1.48%.

For `COc1ccc(-c2cc(-c3c[nH]nc3-c3ccccn3)ccn2)cc1`, the inhibition turned out to be 1.29% in [1]; 0.79% in experiment [2]; 1.9% in experiment [3]; 2.14% in [4]; 4.32% in [5]; 11.2% in experiment [6]. For the same compound, the inhibition in [7] turned out to be 7.23%; in experiment [8] it was 3.82%; in [9], 11.3%; in experiment [10] it was 4.48%.

Regarding `COc1cc2c(cc1Nc1nc(Nc3ccsc3C(N)=O)c3cc[nH]c3n1)N(C(=O)CN(C)C)CCC2(C)C`, the inhibition was determined as 11.9% in experiment [1]; 18.4% in [2]; 68.1% in experiment [3]; 1.65% in experiment [4]; 3.7% in experiment [5]; 2.02% in experiment [6]. Also, the inhibition in experiment [7] amounted to 7.92%; in experiment [8] it was 7.71%; in experiment [9], 7.78%; in [10], 11.3%.

In the case of `COC(=O)c1sc(-n2cnc3cc(OC)c(OC)cc32)cc1OCc1ccccc1C(F)(F)F`, the inhibition in experiment [1] was -0.34%; in experiment [2], -1.72%; in experiment [3] it was -2.84%; in [4], 2.02%; in experiment [5], -0.15%; in [6], 6.13%. The inhibition amounted to 24.6% in experiment [7], 5.85% in experiment [8], 15.2% in [9] and 3.44% in [10].

Take `CNC(=O)c1cncc(/C=C/c2ccccc2Cl)c1`: the inhibition in [1] worked out at 0.04%; in experiment [2], 3.4%; in experiment [3] it was 5.1%; in [4] it was 0.27%; in [5], 1.73%; in experiment [6], 2.02%. For the same compound, the inhibition in experiment [7] is 25.6%; in experiment [8], 2.24%; in [9], 8.3%; in experiment [10], 0.45%.

On to `CNC(=O)c1cccc(C#Cc2cncnc2Nc2ccc(OCc3cccc(F)c3)c(Cl)c2)c1`, for which the inhibition in experiment [1] is -1.75%; in experiment [2], 0.69%; in [3], 2.29%; in experiment [4], 0.27%; in experiment [5], 1.49%; in experiment [6], 2.11%. Besides, the inhibition in experiment [7] was 3.26%; in experiment [8] it was -1.57%; in experiment [9] it was -1.75%; in experiment [10], -0.71%.

Take `CNC(=O)c1cc(-c2ccc(F)cc2)cc(-c2ccc(S(=O)(=O)N3CCCC3)cc2)c1N`: the inhibition was 0.43% in experiment [1]; -1.52% in [2]; -0.11% in experiment [3]; 0.53% in [4]; 0.97% in [5]; 6.18% in [6]. Moreover, the inhibition in [7] turned out to be 6.6%; in experiment [8], 3.18%; in experiment [9], 5.07%; in experiment [10] it was 0.38%.

As for `CCn1cc(-c2ccnc3[nH]ccc23)c(-c2cccc(NC(=O)Nc3ccc(OCc4ccccc4)cc3)c2)n1`, the inhibition in [1] was 0.13%; in [2] it was -0.81%; in experiment [3], -1.13%; in [4] it was -0.44%; in [5] it was -0.98%; in [6], 1.1%. Moreover, the inhibition in experiment [7] is 3.35%; in [8], -4.91%; in experiment [9], -0.71%; in [10] it was -0.45%.

As to `c1cc(-c2cnn3nc(N4CCOCC4)ccc23)nc(NC2CC2)n1`, the inhibition was 0.92% in [1]; -0.59% in experiment [2]; 4.8% in experiment [3]; 1.08% in [4]; 0.41% in experiment [5]; 7.04% in experiment [6]. Moreover, the inhibition in [7] turned out to be 5.66%; in experiment [8] it was 6.34%; in experiment [9], 7.7%; in experiment [10], 3.02%.

Take `NS(=O)(=O)c1ccc(N/N=C2\C(=O)Nc3ccc4ncccc4c32)cc1`: the inhibition was 9.88% in experiment [1]; 1.09% in experiment [2]; 12.5% in experiment [3]; 1.52% in [4]; 8.94% in [5]; 2.74% in [6]. The inhibition in experiment [7] was 31.3%; in experiment [8], -0.54%; in experiment [9], 31.6%; in experiment [10], 7.16%.
